According to PubChem BioAssay AID932 (The Scripps Research Institute Molecular Screening Center, 2007):
Hit rate of the full screen: of about 200,000 compounds, about 5,100 (2.5%) were called active. Only a selection was taken, and actives are over-represented in it overall. Unmarked numbers belong to inactive results.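 Rule for the calls: active = activation above the screen-wide mean activation plus 3 SD (cut at about 130% in these data); inactive = the rest.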

assay: potentiators of IFN-gamma driven STAT1 reporter – cell-based, HTS, luciferase reporter, primary screen (AID 932); conditions: NIH 3T3 STAT1-luciferase reporter, luminescence, at 5.5 µM, stronger effect = higher value, 100% = IFN-gamma alone, no compound;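 note: raw ratio to IFN-gamma control signal so 100% means no change and 0% no light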

Going from `CCCC(=O)N=c1sc2cccc(F)c2n1C` to `Cn1c(=NC(=O)C2CC2)sc2cc(F)cc(F)c21`, the activation (% of control) falls from 114% to 108%.

First: CC(=O)Nc1ccc(S(=O)(=O)Oc2ccc(/C=N/N=C3/NC(=O)C(CC(=O)O)S3)cc2)cc1 (stereo not drawn)
Second: CC(=O)Nc1ccc(S(=O)(=O)Nc2nccc(/C=C/c3ccccc3F)n2)cc1
The activation (% of control) of the first is lower: 97.8% for the first, 98.1% for the second.

Going from `CCCCn1c(=O)c(C(C)=O)c(O)c2ccccc21` to `COc1cc([C@H](Cc2ccccc2)NC(C)=O)oc(=O)c1`, the activation (% of control) rises from 95.7% to 96.8%.

First: Cc1cc(C2=NNC(=Nc3ccc(S(=O)(=O)N4CCOCC4)cc3)SC2)c(C)n1CC1CCCO1 (stereo not drawn)
Second: C=CCn1c(C)cc(C2=NNC(=NCC)SC2)c1C
The activation (% of control) of the first is higher: 99.8% for the first, 15.6% for the second.

Compared with `COc1ccc(C2CC(c3cccs3)=NN2c2ccccc2)cc1` (stereo not drawn), `COc1ccc(C2CC(c3cccs3)Nc3nnnn32)cc1` (stereo not drawn) is lower in activation (% of control): 93.2% for the first, 87.6% for the second.

Going from `Cc1cc(C)cc(N(CC(=O)NCCSCc2ccco2)S(C)(=O)=O)c1` to `Cc1ccc(-n2[nH]c(C)c(/C=N/NC(=O)c3cccc([N+](=O)[O-])c3)c2=O)cc1C`, the activation (% of control) falls from 102% to 101%.

First: Cc1ccccc1Nc1nc(N)nc(CSc2nnc3ccccn23)n1
Second: Cc1ccc(C(=O)OCc2nc(N)nc(Nc3ccccc3C)n2)cc1
The activation (% of control) of the first is higher: 120% for the first, 96.8% for the second.

Compared with `CC(C)(C)C1CCC(=NNC(=O)c2cc(-c3ccccc3)n[nH]2)CC1` (stereo not drawn), `O=C(c1cc(-c2ccccc2O)on1)N1CCCC1` is lower in activation (% of control): 113% for the first, 108% for the second.

First: CCOC(=O)N1CCN(C(=O)C2CCN(Cc3ccc(OC)cc3OC)CC2)CC1
Second: COc1ccccc1N1CCN(C(=O)c2cc(-c3ccc(Br)cc3)on2)CC1
The activation (% of control) of the first is lower: 94.7% for the first, 99.6% for the second.

`CCOc1ccc2nc(/N=C/c3nc(-c4ccccc4)oc3O)sc2c1` and `CC(N=Cc1nc(-c2ccccc2)oc1O)c1ccccc1` (stereo not drawn) are the same in activation (% of control): 104% for the first, 104% for the second.

Going from `O=C1NC(c2ccc(-c3ccccc3[N+](=O)[O-])o2)C(C(=O)c2ccc(Cl)cc2)C(O)(C(F)(F)F)N1` (stereo not drawn) to `O=C(Oc1ccc([N+](=O)[O-])cc1)c1ccc2ccccc2n1`, the activation (% of control) falls from 102% to 94.7%.

First: COc1ccc(C(C)=O)cc1CSc1nc2nc(C)cc(C)n2n1
Second: CNC(=O)COC(=O)c1cc(-c2ccc(OC)cc2)nc2ccccc12
The activation (% of control) of the first is lower: 93.7% for the first, 99.7% for the second.

Compared with `COc1ccc(C(=O)COC(=O)c2ccc3ccccc3n2)cc1`, `Cc1ccc(-c2cc(C(=O)N3CCc4ccccc4C3)no2)cc1` is lower in activation (% of control): 103% for the first, 97.3% for the second.

Compared with `CCC(NC(=O)c1ccccc1NC(=O)c1ccccc1)C(=O)NNC(=O)CSc1nc2ccccc2o1` (stereo not drawn), `O=C(c1cccs1)n1nc(NCc2ccccc2)nc1NCc1ccccc1` is higher in activation (% of control): 94% for the first, 107% for the second.

Compared with `Cc1[nH]n(-c2ccc(Cl)cc2)c(=O)c1/C=N/n1c(C)nc2ccccc2c1=O`, `Cc1cc(=O)[nH]c(N/N=C/c2c(C)nn(-c3ccccc3Cl)c2Cl)n1` is higher in activation (% of control): 99.3% for the first, 100% for the second.

Compared with `C=CCn1c(SCC(N)=O)nnc1-c1cc2c(s1)CCC(CC)C2` (stereo not drawn), `Cc1ccc(OCc2nnc(SC3CCc4ccccc4C3=O)n2C)cc1` (stereo not drawn) is lower in activation (% of control): 121% for the first, 105% for the second.

Going from `CC1CN(/C=C/C(=O)C(F)(F)F)CC(C)O1` (stereo not drawn) to `O=C(c1ccc(F)cc1)N1CCCC(c2nc(-c3cccs3)no2)C1` (stereo not drawn), the activation (% of control) rises from 95.8% to 96.9%.

Compared with `CCSc1sc(CC)cc1C=O`, `CCc1nnc(NS(=O)(=O)c2ccc(NC(=S)NC(=O)c3cccs3)cc2)s1` is higher in activation (% of control): 107% for the first, 109% for the second.

First: CC(OC(=O)CNS(=O)(=O)/C=C/c1ccccc1)C(=O)Nc1ccc(S(=O)(=O)N2CCCC2)cc1 (stereo not drawn)
Second: CC(=O)c1ccc(NC(=O)c2ccc3c(Cl)c4c(nc3c2)CCCC4)cc1
The activation (% of control) of the first is lower: 89% for the first, 113% for the second.

`O=C(CN1CCN(c2ccc(O)cc2)CC1)NC1CCCc2ccccc21` (stereo not drawn) gave an activation (% of control) of 101%.

With `Cn1c(=NC(=O)c2ccco2)sc2cccc(F)c21` the activation (% of control) was 135% (active).
In the case of `COCCn1c(C)cc(C2=NNC(=Nc3ccc(F)cc3)SC2)c1C`, the activation (% of control) is reported as 133% (active).
With `Cc1ccccc1Nc1nc(N)nc(CSc2ccccc2)n1` the activation (% of control) was 183% (active).
In the case of `Oc1oc(-c2ccccc2Br)nc1/C=N/c1ccccn1`, the activation (% of control) is reported as 131% (active).
With `CC(OC(=O)c1ccc2ccccc2n1)C(=O)c1ccccc1` (stereo not drawn) the activation (% of control) was 138% (active).
With `Cc1[nH]n(-c2ccccc2)c(=O)c1/C=N/NC(=O)c1ccoc1C` the activation (% of control) was 155% (active).
With `O=C(c1cc(-c2cccs2)on1)N1CCCCC1` the activation (% of control) was 162% (active).
For `COc1ccccc1-c1cc(C(=O)N2CCCCC2)no1`, the activation (% of control) was 164% (active).
With `Cc1cc(C)nc(NS(=O)(=O)c2ccc(N/C=C\C(=O)c3cccs3)cc2)n1` the activation (% of control) was 135% (active).
